# According to PubChem BioAssay (Tox21):
# “And” between values parts separate entries of the source, which are not always exact repeats. Equal values may be shown once. Records with an inconclusive call do not appear. A number with no mark means an inactive call. The source made the active and inactive calls. The call rests on the fitted dose curve; in most records, active means well fitted cell-killing curve with a large enough effect in the repeat runs; inconclusive means weak or mixed curves, or effect the other way; inactive means no such curve, though single readings can be large or run the other way.
# Assay: qHTS assay for identifying genotoxic compounds that show differential cytotoxicity against isogenic chicken DT40 cell lines with known DNA damage response pathways - Rev3 mutant cell line (AID 743014); further: nearly all actives have a fitted effect of over 55% in size
# Conditions: chicken DT40 Rev3-/- viability, CellTiter-Glo, 40 h; series mostly up to 68.4 µM; activity, negative = cytotoxicity: at the top concentration
# Excerpt: National Center for Advancing Translational Sciences [NCATS]
# NIH Chemical Genomics Center [NCGC]
# U.S. Environmental Protection Agency [EPA]
# National Institutes of Environmental Health Sciences [NIEHS]
# National Toxicology Program [NTP]
# U.S. Food and Drug Administration [FDA]
# DNA repair pathways play a critical role in cellular homeostasis by repairing DNA damage induced by endogenous processes and xenobiotics. Isogenic chicken DT40 cell lines deficient in different DNA repair pathways can be used to identify genotoxic compounds and aid in characterizing the nature of the DNA damage induced. Two DNA repair-deficient cell lines with disrupted genes, Rad54/Ku70 or Rev3, were used to screen the Tox21 10K compound library. Possible genotoxicity was based on the presence of a significant increase in cytotoxicity in one or more of the DNA repair-deficient cell lines compared to that observed in the parental DNA repair-proficient cell line. CellTiter Glo viability assay (Promega, Madison, WI) was used to measure cell viability in these cells after compound treatment. This assay includes the data from the Rev3 mutant cell line.
# Tox21 Assay Protocol Summary:
# 300 DT40 mutant cells in 5 uL/well were dispensed into white, solid-bottom 1536-well plates using a Multidrop Combi (ThermoFisher Scientific, Waltham, MA) dispenser. After the assay plates were incubated at 37 C/5% CO2 for approximately 0.5 hour, 23 nL of compounds dissolved in DMSO, positive controls or DMSO only was transferred into the assay plate by a pintool work station (Kalypsys, San Diego, CA). The assay plates were incubated at 37 C/5% CO2 for 40 hours. After 5 uL per well of CellTiter-Glo reagent was added into each well of the assay plates, the plates were incubated for 30 min at room temperature and the luminescence intensity of the plates was measured using a ViewLux (PerkinElmer, Shelton, CT) plate reader.
# On the % scale 0 is the no-effect control and ±100 the full control effect; potency means the concentration at half of the fitted maximal effect.
SMILES,"activity, negative = cytotoxicity",Potency
CCCC(C)C(=O)OCC (stereo not given),-2.55%,–
O=S(=O)(O)c1cccc2c(S(=O)(=O)O)cccc12,-0.909%,–
CCC(C(=O)NC(=O)NC(C)=O)c1ccccc1 (stereo not given),7.65%,–
CC(C)C(=O)OC(=O)C(C)C,5.16%,–
CC(C)COC(=O)c1ccc(N)cc1,-9.23%,–
CN1CCC(=C2c3ccccc3CCc3cccnc32)CC1,0.484%,–
CCCCCCCC1CCCC1=O (stereo not given),-4.71%,–
CCCCS(=O)(=O)N[C@@H](Cc1ccc(OCCCCC2CCNCC2)cc1)C(=O)O,-4.95%,–
CC(C(=O)O)c1cccc(Oc2ccccc2)c1 (stereo not given),-1.56% [at 31.4 µM],–
O=S(=O)(O)c1cc(O)c(O)c(S(=O)(=O)O)c1,3.38%,–
CCOC(=O)OC(C)OC1=C(C(=O)Nc2ccccn2)N(C)S(=O)(=O)c2ccccc21 (stereo not given),–,1.5 µM (active)
CCCOC(=O)CC,-5.43%,–
C=CCCCCCCCCC(=O)OCC,-3.49%,–
CN(C)C(=O)Oc1ccc[n+](C)c1,13.5%,–
CCC(C)(CCCC(C)C)OC(C)=O (stereo not given),1.5%,–
CO/N=C(\C(=O)N[C@@H]1C(=O)N2C(C(=O)O)=C(CSc3nc(=O)c(O)nn3C)CS[C@H]12)c1csc(N)n1,0.437%,–
CCN1CCOCC1,-7.1%,–
CC(C)(N)C#N,2.56% [at 95 µM],–
CC(C)C[C@@H](N)C(=O)O,4.89%,–
c1ccc(CCc2ccccc2)cc1,0.121%,–

SMILES,"activity, negative = cytotoxicity",Potency
CCCc1nn(C)c2c(=O)[nH]c(-c3cc(S(=O)(=O)N4CCN(C)CC4)ccc3OCC)nc12,2.58%,–
CN1CC(=O)N/C1=N/C(=O)Nc1cccc(Cl)c1,4.22%,–
COc1c(N2CCNC(C)C2)c(F)cc2c(=O)c(C(=O)O)cn(C3CC3)c12 (stereo not given),-4.08%,–
NS(=O)(=O)Cc1noc2ccccc12,0.573%,–
N[C@@H](CCC(=O)O)C(=O)O,–,inactive
Cc1nc2ccc(CN(C)c3ccc(C(=O)N[C@@H](CCC(=O)O)C(=O)O)s3)cc2c(=O)[nH]1,–,2.7 nM (active) and 5.3 nM (active)
CN1[C@@H]2CC[C@H]1CC(OC(=O)C(O)c1ccccc1)C2 (stereo not given in full),–,inactive
COc1cccc(OC)c1C(=O)N[C@@H]1C(=O)N2[C@@H]1SC(C)(C)[C@@H]2C(=O)O,18.8%,–
CC(C)(C)OC(=O)c1cccc(N)c1,-0.421% [at 95 µM],–
CCOC(=O)CCC(=O)OCC,–,68.5 µM (active)
CCCCCCCCCCOc1cc2c(=O)c(C(=O)OCC)c[nH]c2cc1OCC,7.49%,–
CCCCCCCCCC[N+](C)(C)[O-],–,13.7 µM (active)
CC[N+](C)(CC)CCOC(=O)C1c2ccccc2Oc2ccccc21,14.9%,–
CC(=O)NC(=O)c1ccccc1O,18.8%,–
COc1ccnc(CS(=O)c2nc3cc(OC(F)F)ccc3[nH]2)c1OC (stereo not given),-9.04%,–
CNCCO,-6.27%,–
CC1(C)[C@@H]2CC[C@@]1(C)[C@H](O)C2,-6.24%,–
NO,-1.6% [at 95 µM],–
CC(=O)c1cnccn1,-25.4% [at 95 µM],–
Nc1ccn([C@@H]2O[C@H](CO)[C@@H](O)C2O)c(=O)n1 (stereo not given in full),–,266 nM (active) and 172 nM (active)
